A selection: hits, their analogues and other compounds. The true share with any hit is near 4.1%.
NALP1 inh: inhibitors of NALP1 inflammasome in yeast. inhibition, % at 10 µM. AID 2071. 0.61% of 280,000 active. S. cerevisiae NALP1/ASC/caspase-1 growth, X-gal OD620, 72 h; in the data active = inhibition mostly above about 24%, no sharp cut-off; inactive = mostly below about 32%
TIM10 inh: TIM10 yeast growth inhibition; S. cerevisiae TIM10 strain growth, BacTiter-Glo luminescence, 24 h; inhibition, % at 10 µM; 1.4% of 330,000 active;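 active = inhibition of 40% or more at the single tested concentration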;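 also: wild-type TIM10 isogenic control strain grown at permissive 25 °C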
PfHsp90 set2: growth inhibition of yeast expressing Plasmodium Hsp90. inhibition, % at 9.4 µM. 0.32% of 310,000 active. S. cerevisiae expressing PfHsp90, BacTiter-Glo ATP, 48 h; yeast lacking PDR1 and PDR3 efflux regulators;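 active = every replicate shows inhibition above about 80%, whatever the replicate mean, limit read from the data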
tim23-1 inh: growth inhibitors of tim23-1 mutant yeast. AID 463212. inhibition, % at 20 µM. S. cerevisiae tim23-1 growth, BacTiter-Glo luminescence, 24 h. 1.3% of 330,000 active;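 active = growth inhibition of the mutant yeast at or above 50%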;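 also: temperature-sensitive mutant grown at 25 °C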
tim10-1 inh: inhibits growth of tim10-1 mutant yeast; S. cerevisiae tim10-1 ts strain growth, BacTiter-Glo, 24 h; inhibition, % at 20 µM; 2.2% of 330,000 active; AID 463190;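 active = inhibition of at least 40%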;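 also: mutant grown at 25 °C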
NLRP3 yeast inh: inhibitors of NALP3 inflammasome in yeast | Yeast reconstituted NLRP3/ASC/caspase-1, beta-gal luminescence, 24 h | inhibition, % at 10 µM | 0.39% of 330,000 active;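 active = inhibition of 50% or more; inactive = inhibition below 50%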
tim10 confirm: TIM10 yeast growth inhibition, confirmed; shares compounds with TIM10 inh; S. cerevisiae tim10 strain growth, BacTiter-Glo luminescence, 24 h; inhibition, % at 10 µM; 63% of 4,600 active;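 active = inhibition of yeast growth at or above a set limit in either of two replicates at 10 µM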; also: this counterscreen used the strain with wild-type TIM10
A number is an active result; - = inactive; . = not tested or not shown.

SMILES | NALP1 inh | TIM10 inh | PfHsp90 set2 | tim23-1 inh | tim10-1 inh | NLRP3 yeast inh | tim10 confirm
CC(C)[C@H](NC(=O)N1CC(=O)Nc2ccccc21)C(=O)N1CCC(C(=O)O)CC1 | - | - | - | - | - | - | .
COCCCNC(=S)N/N=C/c1ccc(OC)cc1 | - | - | - | - | - | - | .
Cc1ccc(/C=N/n2c(COc3ccccc3)n[nH]c2=S)s1 | - | 48 | - | - | - | - | 44
CCC(CO)Oc1cc(NC(=O)c2ccc(C)cc2)c2ncn(C(C)C)c2c1 (stereo not given) | . | - | - | - | - | - | .
COc1cc(/C=C(\C#N)c2nc3ccccc3[nH]2)cc(OC)c1O | - | . | - | . | . | . | .
CSc1nc2sc3c(c2c(=S)[nH]1)CC(C)(C)OC3 | - | 43.2 | - | - | - | - | 44.5
CCC1Nc2ncnc(N3CCCCC3)c2N(Cc2ccc(Br)cc2)C1=O (stereo not given) | . | - | - | - | - | - | .
Cc1ccccc1OCC(=O)NCCS(=O)(=O)N1CCN(c2ccc(F)cc2)CC1 | . | - | . | - | - | - | .
O=C(Nc1ccc2c(c1)OCO2)c1cccs1 | - | 47.3 | - | - | - | - | 36.6
CCCCCN(C(=O)CSc1n[nH]c(-c2ccc(C)cc2)n1)c1c(N)n(CCCC)c(=O)[nH]c1=O | . | - | - | - | - | - | .
CC(C)CC(=O)NC(=S)Nc1nc(-c2cccc3ccccc23)cs1 | - | 47 | - | - | - | - | -
CC(C)(C)CC(C)(C)NCC(=O)Nc1c2c(nc3ccccc13)CCC2 | - | - | - | - | - | - | .
O=C(c1cccc(NS(=O)(=O)c2ccc(Br)cc2)c1)N1CCN(c2ccccc2O)CC1 | . | - | . | - | - | - | .
Cc1ccc2nc(NCCc3ccccc3)c3nncn3c2c1 | - | - | - | - | - | - | .
OCC1CCCN(c2ncnc3scc(-c4ccccc4)c23)C1 (stereo not given) | - | - | - | - | - | - | .
Oc1ccc(-c2cccc(-c3ccc(O)cc3)n2)cc1 | - | 44.4 | . | - | - | - | 31.8
CCn1c(-c2cc(-c3ccccc3)sc2N)n[nH]c1=S | - | 45.2 | - | - | - | - | 43.0
COc1ccc2c(-c3ccc(OCCN4CCCCC4)cc3)c(-c3ccccc3OC)sc2c1 | . | - | - | - | - | . | .
O=C(Nc1ccc(C(=O)NCc2ccc(F)cc2)cc1)C1=CSCCO1 | - | - | - | - | - | - | .
O=C(OCc1nnc(-c2ccc(Cl)cc2)o1)c1ccncc1 | - | - | - | - | - | - | .
CCn1cc(Br)c(C(=O)Nc2ccc(Cl)c(Cl)c2)n1 | - | 62 | - | - | - | - | 45
Cc1ccc2nc(-c3sc4nc(C)ccc4c3N)[nH]c2c1 | - | 63 | - | - | - | - | 48
COc1ccc(N2CCN(C(=O)c3ccc(C)cc3)CC2)c([N+](=O)[O-])c1 | - | - | - | - | - | - | .
COc1cccc(NC(=O)Nc2ccc(Cc3ccncc3)cc2)c1 | - | 43.7 | - | - | - | - | -
O=[N+]([O-])c1cccc(-c2ccc(/C=N/NC(=S)Nc3ccccc3)o2)c1 | - | 47.5 | - | - | - | - | 47.5
SMILES | NALP1 inh | TIM10 inh | PfHsp90 set2 | tim23-1 inh | tim10-1 inh | NLRP3 yeast inh | tim10 confirm
COc1ccc(CNC(=S)N/N=C(\C)c2ccc(OC)cc2)cc1 | - | 43.6 | - | - | - | - | 43.9
Nc1ccc(C(=O)OCc2nc3c(ccc4ccccc43)[nH]2)cc1 | - | 47.6 | - | - | - | - | -
Cc1ccc(S(=O)(=O)n2ccc3cccnc32)cc1 | - | - | - | - | - | - | .
CC(C)[C@H](NS(=O)(=O)c1ccccc1)C(=O)OCC(=O)NC(=O)NC1CCCCC1 | . | - | - | - | - | - | .
O=[N+]([O-])c1ccc(O)c(C2=NNC(c3ccccc3F)C2)c1 (stereo not given) | - | 49.9 | - | - | - | - | 56.7
c1ccc(N2CCN(c3nc(-c4ccccn4)nc4ccccc34)CC2)cc1 | - | 40.4 | - | - | - | - | -
O=C(O)Cc1ccc(N=Cc2c(O)ccc3ccccc23)cc1 | - | - | - | - | - | - | .
COc1ccc(-n2ncc(Cl)c(Cl)c2=O)cc1 | - | - | . | - | - | - | .
CCOC(=O)CN1C=C(c2ccc3ccccc3n2)C(C[N+](=O)[O-])c2ccccc21 (stereo not given) | - | 57 | - | - | - | - | 62
O=C(Cc1cccs1)N(Cc1ccco1)C1(C(=O)NC2CCCCC2)CCCCC1 | - | 42.5 | - | - | - | - | -
CCCC(=O)Nc1cc(C)c(NC(=O)c2cccs2)cn1 | - | - | - | - | - | - | .
Cc1nc2ccc(NS(=O)(=O)c3ccc(F)cc3)cc2s1 | - | 60 | - | - | - | - | -
Cc1scc(C(=O)N/N=C/c2ccco2)c1C | - | - | - | - | - | - | .
COc1ccc(Cn2c(-c3ccc(C)cc3)c[n+]3ccccc23)cc1 | . | 42 | - | - | - | - | 51
Cc1cccc(-c2n[nH]c(=S)n2Cc2ccccc2)c1 | - | 41.4 | - | - | - | - | -
Cc1nn2c(-c3ccco3)nnc2c2ccccc12 | . | 62 | . | - | - | - | 48
O=C(CNC(=O)C12CC3CC(CC(C3)C1)C2)OCc1cc(=O)n2cc(Br)ccc2n1 | - | - | - | - | - | - | .
CCOC(=O)C1CCNC(=O)C1=O (stereo not given) | . | . | - | . | . | . | .
CCN1CCN(C(=O)/C=C/c2ccc(C)o2)CC1 | - | - | - | - | - | - | .
Cc1ccccc1NS(=O)(=O)c1nnc(NC(=O)C(C)C)s1 | - | - | - | - | - | - | .
COCc1ccc(C(=O)NC2CC(C)(C)Cc3c2cnn3-c2ccc(OC)cc2)o1 (stereo not given) | - | - | - | - | - | - | .
O=[N+]([O-])c1cc(/C=N\Nc2nc(-c3ccccc3)cs2)ccc1O | - | - | - | - | - | - | .
Nc1ccc(C23CC4CC(CC(C4)C2)C3)cc1 | - | 42.4 | - | - | - | - | -
O=C(Nc1cccc(-c2csc(-c3ccccc3)n2)c1)c1cccs1 | - | 40.5 | - | - | - | - | 32.4
CC(C)Cn1c(C(C)C)nc([N+](=O)[O-])c1S(=O)(=O)c1ccc(F)cc1 | - | 40.2 | - | - | - | - | -
SMILES | NALP1 inh | TIM10 inh | PfHsp90 set2 | tim23-1 inh | tim10-1 inh | NLRP3 yeast inh | tim10 confirm
O=C(c1ccc(Br)cc1)C(CN1CCOCC1)c1ccccc1 (stereo not given) | 39 | 51 | 98 | - | - | - | 60
CCN(CC(=O)NCc1cccs1)C(=O)c1cc(Br)ccc1O | . | - | - | - | - | - | .
Cc1cc(/C=C2\NC(=S)N(C)C2=O)ccc1N1CCCC1 | - | 42 | - | - | - | - | 40
Cc1cccc(NC(=O)c2ccc(Cn3cc(C(F)(F)F)ccc3=O)cc2)c1 | - | - | - | - | - | - | .
CCC(C)(C)NC(=O)CN(C(=O)C(=O)Nc1ccc2c(c1)OCCO2)N1CCOCC1 | - | - | - | - | - | - | .
O=C(Nc1ccc2c(c1)nc1n2CCSC1)c1ccccc1 | - | 66 | - | - | - | - | 67

High-throughput results (PubChem)
